test system: HepG2; test: GSK_TCMDC: Percent inhibition of human HepG2 cell line. Test compounds present at 10uM.; type: functional

**Q.** With CCCCN1CCN(Cc2cccc(NC(=O)c3ccc(Cl)c(Cl)c3)c2)CC1.O=C(O)C(F)(F)F as the molecule, how does the Inhibition read?
**A.** Its Inhibition is 21%.

**Q.** Which Inhibition does the source give for CC1CN(c2cnn(Cc3cccc(NC(=O)Nc4cccc(C(F)(F)F)c4)c3)c(=O)c2Cl)CC(C)N1.O=C(O)C(F)(F)F (stereo not given) here?
**A.** The Inhibition was 19%.

**Q.** How did the Inhibition turn out when O=C(Nc1cccc(-c2ccc(-c3nc4cc(F)ccc4[nH]3)s2)c1)c1cccnc1 was run?
**A.** The Inhibition was 46%.

**Q.** For Cc1cccc2nc(C3CCN(CC4CCN(C(=O)/C=C/c5ccc(Cl)c(Cl)c5)CC4)CC3)[nH]c12, which Inhibition is on record?
**A.** Its Inhibition is 46%.

**Q.** For CCN(CC)/C(=N/C(=N)Nc1ccc(C)cc1)NCCCCCCN/C(=N\C(=N)Nc1ccc(C)cc1)N(CC)CC, which Inhibition is on record?
**A.** Its Inhibition is 10%.

**Q.** CCNc1cc(C(=O)N[C@@H](Cc2ccccc2)[C@H](O)CNCc2cccc(OC)c2)c(OC)c(N2CCCCS2(=O)=O)c1 was tested. Which Inhibition did it give?
**A.** Its Inhibition is 11%.

**Q.** CCCc1ccc(S(=O)(=O)Nc2ccc3c(c2)CCC3)cc1 was tested. Which Inhibition did it give?
**A.** Its Inhibition is 8%.

**Q.** For CC(C)CNCc1cccc(-c2ccc(CN(CCCN3CCN(C)CC3)C(=O)CCC3CCCC3)cc2)c1.O=C(O)C(F)(F)F, which Inhibition is on record?
**A.** The Inhibition was 82%.

**Q.** With Cn1nc(-c2cccc(CNCCc3cccs3)c2)c2cnc(NC3CCCC3)nc21 as the molecule, how does the Inhibition read?
**A.** The Inhibition was 8%.

**Q.** With COc1ccc2nccc([C@@H](O)CN3CCC(NCc4ccc5c(c4)NC(=O)CO5)CC3)c2c1.Cl as the molecule, how does the Inhibition read?
**A.** Its Inhibition is 1%.

**Q.** CCN(CC)CCN(Cc1ccc(-c2ccc(Cl)s2)cc1)C(=O)Cn1c(CCc2cccc(F)c2F)nc(=O)c2ccccc21.O=C(O)C(O)C(O)C(=O)O was tested. Which Inhibition did it give?
**A.** The Inhibition was 24%.

**Q.** Which Inhibition does the source give for CC(C)c1ccc2c(c1)c(SC(C)(C)C)c(CC(C)(C)C#N)n2Cc1ccc(Cl)cc1 here?
**A.** Its Inhibition is 0%.

**Q.** Which Inhibition does the source give for Cl.N#Cc1ccc2c(c1)CCN(CCC1CCC(NC(=O)/C=C/c3cc(Br)cs3)CC1)CC2 (stereo not given) here?
**A.** The Inhibition was 3%.

**Q.** Which Inhibition does the source give for O=C(Nc1cccc(CN2CCN(C(=O)c3cccc(Cl)c3)CC2)c1)c1cccs1.O=C(O)C(F)(F)F here?
**A.** The Inhibition was 17%.

**Q.** How did the Inhibition turn out when CC(C)COc1ccc(Cl)cc1Cc1ccc(-c2nc3ccc(Cl)cc3[nH]2)o1 was run?
**A.** The Inhibition was 19%.

**Q.** For Cl.O=c1ccc2ncc(Cl)c3c2n1CC3CN1CCC(NCc2cc3c(cn2)OCCO3)CC1 (stereo not given), which Inhibition is on record?
**A.** The Inhibition was 27%.

**Q.** How did the Inhibition turn out when O=C(Nc1cccc(-c2ccc(-c3nc4ccccc4[nH]3)cc2)c1)c1cccnc1 was run?
**A.** Its Inhibition is 18%.

**Q.** With CC(C)c1sc(N2CCN(C)CC2)nc1C(=O)Nc1cccc2c1CCCC2.O=C(O)C(F)(F)F as the molecule, how does the Inhibition read?
**A.** Its Inhibition is 3%.

**Q.** NC(=O)c1cccc(C(=O)Nc2cccc(-c3cccc(-c4nc5cc(F)ccc5[nH]4)c3)c2)c1 was tested. Which Inhibition did it give?
**A.** The Inhibition was 47%.

**Q.** How did the Inhibition turn out when CCn1c(-c2nonc2N)nc2cnc(Oc3cccc(NC(=O)c4ccc(OCCN5CCCC5)cc4)c3)cc21 was run?
**A.** The Inhibition was 25%.

**Q.** Which Inhibition does the source give for COc1cccc2sc(N3CCN(C(=O)c4ccc([N+](=O)[O-])o4)CC3)nc12 here?
**A.** The Inhibition was 0%.

**Q.** How did the Inhibition turn out when O=C(O)C(F)(F)F.c1ccc2c(c1)CN(Cc1cc3ccccc3[nH]1)CC1(CCN(Cc3c[nH]c4cnccc34)CC1)O2 was run?
**A.** Its Inhibition is 27%.

**Q.** How did the Inhibition turn out when COC(=O)C(C)NCC(=O)c1ccccc1.Cl (stereo not given) was run?
**A.** The Inhibition was 5%.

**Q.** O=C(NC1CCN(Cc2ccccc2)CC1)c1ccc(-c2nc3cc(Cl)c(Cl)cc3[nH]2)c(F)c1 was tested. Which Inhibition did it give?
**A.** Its Inhibition is 4%.

**Q.** O=C(NCCN1CCCCC1)c1cc2cc(-c3ccccc3)ccc2n1S(=O)(=O)c1ccccc1 was tested. Which Inhibition did it give?
**A.** Its Inhibition is 15%.

**Q.** For CC(C)(C)c1ccc(CN2CCC(NC(=O)c3ccc(-c4cccc(Cl)c4)s3)CC2)cc1.O=C(O)C(F)(F)F, which Inhibition is on record?
**A.** Its Inhibition is 36%.

**Q.** O=C(C=Cc1ccc(Cl)c(Cl)c1)NCCCCCN1CCC(CCNC(=O)c2sc3ccccc3c2Cl)CC1 was tested. Which Inhibition did it give?
**A.** The Inhibition was 27%.

**Q.** For CC(C)(C)c1ccc(C(=O)Nc2ccc3nc4c(c(N)c3c2)CCCC4)cc1.Cl, which Inhibition is on record?
**A.** The Inhibition was 21%.

**Q.** For COc1ccc(N2CCN(CCCCNC(=O)c3ccc(NC(=O)c4ccc(OC(F)(F)F)cc4)cc3)CC2)c(OC)c1, which Inhibition is on record?
**A.** Its Inhibition is 36%.

**Q.** For COc1cc(OC)cc(-c2nn(-c3ccc([N+](=O)[O-])cc3Cl)c(=S)n2Cc2ccco2)c1, which Inhibition is on record?
**A.** Its Inhibition is 15%.

**Q.** How did the Inhibition turn out when CCCCCCn1c(Sc2ccc(C#N)c([N+](=O)[O-])c2)nnc1-c1cccs1 was run?
**A.** Its Inhibition is 26%.

**Q.** For Cc1cc(C(=O)Nc2ccc3c(c2)CCN3C2CCN(Cc3ccc(F)cc3Cl)C2)no1 (stereo not given), which Inhibition is on record?
**A.** The Inhibition was 7%.

**Q.** How did the Inhibition turn out when C[C@@H]1CC[C@H](NC(=O)[C@H](CC2CCCC2)NC(=O)N2CCNCC2)C(=O)CN1S(=O)(=O)c1ccccn1.O=C(O)C(F)(F)F was run?
**A.** The Inhibition was 5%.

**Q.** With COc1cccc(CNC(=O)c2cc(CNCc3ccccc3)ccc2-c2cccc(CNCc3ccc(-c4ccccc4)cc3)c2)c1.O=C(O)C(F)(F)F as the molecule, how does the Inhibition read?
**A.** Its Inhibition is 22%.

**Q.** How did the Inhibition turn out when O=C(O)C(F)(F)F.O=S(=O)(NCCN1CCCC1)c1cccc(-c2ccc(CNCc3ccc(F)cc3)cc2)c1 was run?
**A.** Its Inhibition is 38%.

**Q.** Cc1cc(=O)c(-c2ccc(Oc3cccc(Cl)c3)cc2)c(C)[nH]1 was tested. Which Inhibition did it give?
**A.** The Inhibition was 23%.

**Q.** Which Inhibition does the source give for Cc1ccc(NC(=O)c2nc(N3CCN(c4ccncc4)CC3)ccc2Cl)cc1F.O=C(O)C(F)(F)F here?
**A.** Its Inhibition is 51%.

**Q.** With COc1ccc2c(c1)OC(C)(C)CC2=NOS(=O)(=O)c1ccc(C)cc1 as the molecule, how does the Inhibition read?
**A.** Its Inhibition is 10%.

**Q.** With Cc1cc(Cl)ccc1OC(C)C(=O)N1CCc2ccccc21 (stereo not given) as the molecule, how does the Inhibition read?
**A.** Its Inhibition is 8%.

**Q.** With NC(=O)C1CCN(Cc2ccc(-c3ccc(-c4nc5cc(C(F)(F)F)ccc5[nH]4)s3)cc2)CC1.O=C(O)C(F)(F)F as the molecule, how does the Inhibition read?
**A.** The Inhibition was 22%.

Source: ChEMBL document CHEMBL1157539, “Thousands of chemical starting points for antimalarial lead identification” (Nature, 2010)
